SMILES strings stand for the structures. Out of some 13,000 compounds screened, about 3,200 (25%) showed an effect of 50% or more. The list shows a part of the results.

The experiment deals with P. falciparum stage V gametocytes. Set-up: BacTiter-Glo ATP luminescence viability of purified stage V gametocytes in 384-well plates, per cent inhibition versus DMSO. As to conditions: 48 h, 5 µM; inhibitor.
`COc1ccc2ncc(OC)c(CCN3CC[C@@H](NCc4ccc5c(n4)NC(=O)CS5)[C@H](O)C3)c2n1` [TCMDC-134668]: the “% Inhibition” value came to 10.18%.

Consider `CC(=O)NCCNc1cc(N2CCc3ncnc(Nc4ccc(OCc5c(F)cccc5F)c(Cl)c4)c3C2)ncn1` [TCMDC-135455], for which the “% Inhibition” value was determined as 38.09%.

As to `COc1ccc(-c2ccc(NC(=O)c3ccccc3)cc2)cc1CN1CCCN(C)CC1` [TCMDC-132535], the “% Inhibition” value came to 93.82%.

On to `COc1ccc(S(=O)(=O)NCCCC2CCN(CCCCCNC(=O)C=Cc3ccc(Cl)c(Cl)c3)CC2)cc1` [TCMDC-139587], for which the “% Inhibition” value is listed as 105.9%.

On to `C[C@H](Cc1ccc(OCCCCCCOc2ccccc2)cc1)NC[C@H](O)c1cccc(Cl)c1` [TCMDC-131552], for which the “% Inhibition” value is reported as 11.17%.

`O=C(Nc1ccc(N2CCN(Cc3cccc(F)c3)CC2)cc1)c1cccs1` [TCMDC-134999]: the “% Inhibition” value was found to be -0.3438%.

As for `O=C(/C=C/c1ccc(Cl)c(Cl)c1)NCCCCN1CCCN(C(=O)Nc2ccc(C(F)(F)F)cc2)CC1` [TCMDC-135930], the “% Inhibition” value is on record as -28.77%.

As for `NC(=NCCc1ccc(Cl)c(Cl)c1)c1ccc2ccccc2c1` [TCMDC-137525], the “% Inhibition” value is given as 0.5254%.

On to `COc1ccccc1C1CCN(Cc2csc(NC(=O)c3ccc(-c4ccc(C(F)(F)F)cc4)cc3)n2)CC1` [TCMDC-138781], for which the “% Inhibition” value is -44.16%.

With `COc1ccc2nccc(NC(=O)N3CCC(NCc4cc5ccccc5[nH]4)CC3)c2n1` [TCMDC-140671], the “% Inhibition” value was -10.57%.

For the compound `COc1cc2c(cc1OC)C(C(=O)c1ccccc1)=NCC2.Cl` [TCMDC-141993], the “% Inhibition” value was found to be 35.87%.

As to `CC(C)(C)[C@@H](Nc1ccc(C#N)c2ccccc12)C(=O)NC1(Cc2ccc(O)cc2)CCCC1` [TCMDC-136782], the “% Inhibition” value is given as 18.1%.

For the compound `O=C1Nc2cccc3c2C1(CCCN1CCC(c2c[nH]c4cc(C(F)(F)F)ccc24)CC1)CCC3` (stereo not drawn) [TCMDC-140464], the “% Inhibition” value was 106.4%.

On to `CCCCCCN1CCC(NCc2cccc(-n3ccnc3)c2)CC1` [TCMDC-141664], for which the “% Inhibition” value is given as 11.65%.

Consider `Cc1cc(N(C)C)nc(Nc2ccc(NC(=O)c3c(F)cccc3Cl)cc2)n1` [TCMDC-124976], for which the “% Inhibition” value was 3.565%.

In the case of `Cc1cc(N(C)C)nc(Nc2ccc(NC(=O)Nc3ccccc3)cc2)n1` [TCMDC-124961], the “% Inhibition” value was -7.652%.

As for `N#Cc1ccc(-c2nc3c(N4CCCC4)cccc3n2CCNCc2ccccc2)cc1` [TCMDC-133433], the “% Inhibition” value was 30.7%.

Turning to `CCCCN1Cc2c(n(CC(=O)Nc3ccccc3)c3cc(-c4ccccc4)nn3c2=O)C1=O` [TCMDC-125585], the “% Inhibition” value was -0.9231%.

Consider `CC1CN(c2ccc(C(=O)NCC3CC3)cc2NC(=O)OCc2ccccc2)CC(C)O1` (stereo not drawn) [TCMDC-134641], for which the “% Inhibition” value amounted to 11.9%.

As for `COc1ccc(CNC(=O)Nc2cc3cc(-c4ccc(CN(C)C)cc4)ccc3n3c(C)nnc23)cc1` [TCMDC-136719], the “% Inhibition” value amounted to 118%.

With `Cc1ccc(Nc2nc(C)cc(N3CCN(CCc4ccccc4)CC3)n2)cc1` [TCMDC-134023], the “% Inhibition” value is -10.5%.

For `O=C1COC2(CN1CC1CCN(Cc3ccc(O)c(Cl)c3)C1)c1ccccc1-c1ccccc12` (stereo not drawn) [TCMDC-136343], the “% Inhibition” value is given as -1.738%.

Consider `NCc1cccc(-c2cccc(CNC3CCN(Cc4ccccc4)CC3)c2)c1` [TCMDC-140477], for which the “% Inhibition” value is given as 86.14%.

Regarding `COc1ccc2ccc(OC)c(CNCCCCCCNCc3c(OC)ccc4ccc(OC)cc34)c2c1` [TCMDC-137796], the “% Inhibition” value was found to be 140.1%.

In the case of `Fc1cc(Cl)ccc1Nc1ccnc2cc(-c3ccc(CNCCN4CCOCC4)o3)ccc12` [TCMDC-138397], the “% Inhibition” value was -18.32%.

Regarding `Cc1noc(-c2ccc3c(c2)CCN(CCC2CCC(NC(=O)c4cc5ccccc5[nH]4)CC2)CC3)n1` (stereo not drawn) [TCMDC-139876], the “% Inhibition” value was -74.07%.

For `N#Cc1cccc(NC(=O)c2cccc(S(=O)(=O)NC3CCN(CC4CCCCC4)C3)c2)c1` (centres unmarked) [TCMDC-132508], the “% Inhibition” value stood at 83.68%.

On to `O=C(NCCc1ccccc1)N(Cc1cccc(-c2ccc(CNCCc3ccccc3)cc2)c1)C1CCN(Cc2ccccc2)CC1` [TCMDC-140617], for which the “% Inhibition” value amounted to 94.88%.

As to `CCCCCCCNC(=O)NCC1CCCN(CCCCCNC(=O)/C=C/c2ccc(Cl)c(Cl)c2)C1` (centres unmarked) [TCMDC-139518], the “% Inhibition” value is reported as 11.83%.

As for `FC(F)(F)c1ccc2[nH]c(-c3ccc(-c4ccc(CNCCc5ccncc5)cc4)cc3)nc2c1.O=C(O)C(F)(F)F` [TCMDC-132852], the “% Inhibition” value was determined as -64.17%.

For `CCC1CN2CCc3c([nH]c4ccc(OC)cc34)C2CC1CC1NCCc2cc(OC)c(OC)cc21` (stereo not drawn) [TCMDC-142010], the “% Inhibition” value was -39.55%.

For the compound `Cc1ccc(Cn2c(N3CCC(C(=O)NCc4ccccn4)CC3)nc3ccccc32)cc1` [TCMDC-125442], the “% Inhibition” value is recorded as 35.66%.

In the case of `Cc1ccc(-c2nnc(-c3ccc(C(=O)NC4CCN(Cc5ccc(C#N)cc5)CC4)cc3)o2)cc1Br` [TCMDC-136130], the “% Inhibition” value is on record as -28.74%.

Consider `O=C(/C=C/c1ccc(Cl)c(Cl)c1)NC1CCC(N2CCC(c3c[nH]c4ccc(O)cc34)CC2)CC1` (stereo not drawn) [TCMDC-139812], for which the “% Inhibition” value stood at 98.54%.

In the case of `Nc1nccc2ccc(-c3ccc(Oc4ccccc4)cc3)cc12` [TCMDC-133432], the “% Inhibition” value is recorded as 19.11%.

`CC(=O)Nc1ccc(CN2CCC(NC(=O)c3ccc(-c4ccc(N(C)C)cc4)s3)CC2)cc1` [TCMDC-134336]: the “% Inhibition” value is recorded as 72.62%.

With `CC[C@H]1CN2CC[C@H]1C[C@H]2[C@H](O)c1cc(-c2ccccc2C)nc2ccc(OC)cc12` [TCMDC-141190], the “% Inhibition” value was found to be 15.24%.

As to `Nc1nc(N)c2c(ccc3c2ccn3Cc2ccccn2)n1` [TCMDC-137980], the “% Inhibition” value was 111.5%.

Regarding `Cc1nnsc1C(=O)Nc1cccc(-c2cccc(-c3nc4ccc(C(F)(F)F)cc4[nH]3)c2)c1` [TCMDC-137084], the “% Inhibition” value turned out to be -5.727%.

As for `COc1ccc(-c2ccc(NC(=O)c3ccc(C#N)cc3)cc2)cc1CNC(C)C` [TCMDC-132518], the “% Inhibition” value came to 25.16%.

In the case of `C[C@H]1CN(Cc2cccc(-c3cc(CNC(=O)c4cccc(CN5CCN(C/C=C/c6ccccc6)CC5)c4)ccc3F)c2)CCN1` [TCMDC-136208], the “% Inhibition” value was found to be 114.8%.

`CC(C)CCN1CCCN(Cc2cccc(NC(=O)c3ccc(Cl)c(Cl)c3)c2)CC1` [TCMDC-141827]: the “% Inhibition” value is on record as 68.73%.

`CO/C(=C\C=C\c1cc2cc(Cl)c(Cl)cc2[nH]1)C(=O)NCCCN1CCN(c2ccc(OC)cc2)CC1` [TCMDC-139175]: the “% Inhibition” value was -57.04%.

For `CCCCN(CCCC)CCNC(=O)c1cc(OC(F)(F)F)ccc1O` [TCMDC-141130], the “% Inhibition” value was found to be -10.84%.

The record behind these values is paper PMC4552634, “A New Set of Chemical Starting Points with Plasmodium falciparum Transmission-Blocking Potential for Antimalarial Drug Discovery” (PLoS ONE, 2015).
